These results are taken from the supplement of paper PMC7411054.

Molecules are shown by their SMILES. Where a name gives a salt, the structure may show the parent alone.

One experiment deals with HepG2-CANX-COX4. The experiment can be described thus: phenotypically active (imaging signature differs from DMSO and reproducible) at any of 0.3-9 uM (binary (1 = active, 0 = inactive)); higher = active. Conditions: treatment time: 24 h. The procedure, abridged:
(§1)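 Each of fifteen gene-edited A549, HepG2 and WPMY1 reporter lines, marked with BFP for segmentation and GFP and RFP/FusionRed, was treated in four wells at 0.3, 1, 3 or 9 µM for 24 h prior to live imaging. Normalisation of per-well live-cell features used solvent control wells. Deviation needed ≥3 of 4 wells beyond the 95th percentile of control Euclidean distances, and reproducibility needed a median replicate Pearson correlation above the 95th percentile of non-replicates. Both were required for phenotypic activity.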
For `O=C(CCCCCCC(=O)Nc1ccc([C@H]2O[C@@H](CSc3nc(-c4ccccc4)c(-c4ccccc4)o3)C[C@@H](c3ccc(CO)cc3)O2)cc1)NO` [Tubacin], the phenotypically active was 0 (inactive).

With `CC1CNCCN1S(=O)(=O)c1cccc2cnccc12` (stereo not drawn) [H-7 dihydrochloride], the phenotypically active is 1 (active).

With `COc1cc(OC)c2c(=O)[nH]c(-c3cc(C)c(OCCO)c(C)c3)nc2c1` [apabetalone], the phenotypically active is 1 (active).

`CC1(CN2CCC(n3c(=O)[nH]c4ccccc43)CC2)OCc2ccccc2-n2cccc21` (stereo not drawn): the phenotypically active is 0 (inactive).

Consider `N#Cc1ccc2ncnc(NCCc3ccccc3)c2c1` [Senexin A], for which the phenotypically active was 1 (active).

As for `Nc1ccc(N=Nc2ccccc2)c(N)n1` [phenazopyridine], the phenotypically active is 0 (inactive).

`O=C(CCCCCCC(=O)NO)NO`: the phenotypically active is 0 (inactive).

`CC(C)(C)c1ccc(C(O)CCCN2CCC(C(O)(c3ccccc3)c3ccccc3)CC2)cc1` (stereo not drawn) [terfenadine]: the phenotypically active was 0 (inactive).

Consider `COc1ccccc1C(=O)Nc1cc2c(cc1N1CCCC1)n(C)c(=O)n2C`, for which the phenotypically active is 0 (inactive).

For `CCC(=O)N1CCOc2c(cc(-c3ccc(OC)c(OC)c3)cc2OC[C@H]2CCCN(C)C2)C1`, the phenotypically active was 1 (active).

`CCc1nc(-c2cccc(C)c2)c(-c2ccnc(NC(=O)c3ccccc3)c2)s1`: the phenotypically active was 1 (active).

As for `Cc1ccc(S(=O)(=O)n2c(N)nc3ccccc32)cc1`, the phenotypically active is 0 (inactive).

On to `Cc1ccc(NC(=O)c2cccc(C(C)(C)C#N)c2)cc1Nc1ccc2ncn(C)c(=O)c2c1`, for which the phenotypically active is 1 (active).

In the case of `Cn1cc(-c2cnc3ccc4ccc(CS(=O)(=O)NCc5ccccn5)cc4c(=O)c3c2)cn1`, the phenotypically active is 0 (inactive).

`O=C1c2c(O)cccc2Cc2cccc(O)c21` [anthralin]: the phenotypically active was 0 (inactive).

`COc1cc2c(cc1OC)-c1c/c(=N/c3c(C)cc(C)cc3C)n(C)c(=O)n1CC2` [Trequinsin hydrochloride]: the phenotypically active is 1 (active).

`O=C(Nc1ccncc1)c1cc([N+](=O)[O-])ccc1Cl`: the phenotypically active is 1 (active).

As for `Nc1ncnc2c1c(-c1ccc(Oc3ccccc3)cc1)nn2C1CCCC1`, the phenotypically active is 0 (inactive).

In the case of `O=C(Nc1ccc(CN2CCOCC2)cc1)c1ccc(-c2cccc(Cl)c2)o1`, the phenotypically active was 0 (inactive).

On to `O=C(/C=C/c1ccc2ccccc2n1)c1ccncc1`, for which the phenotypically active was 0 (inactive).

With `CNCC[C@H](Oc1cccc2ccccc12)c1cccs1` [duloxetine], the phenotypically active is 0 (inactive).

Take `CNC(=O)c1cc(Oc2ccc(NC(=O)Nc3ccc(Cl)c(C(F)(F)F)c3)c(F)c2)ccn1` [regorafenib]: the phenotypically active was 1 (active).

Take `NC(=O)[C@@H](CCC(F)(F)F)N(Cc1ccc(-c2ncon2)cc1F)S(=O)(=O)c1ccc(Cl)cc1` [avagacestat]: the phenotypically active was 0 (inactive).

Regarding `CCC(C)(C)C(=O)O[C@H]1C[C@@H](C)C=C2C=C[C@H](C)[C@H](CC[C@@H]3C[C@@H](O)CC(=O)O3)[C@H]21` [Simvastatin], the phenotypically active was 1 (active).

`Nc1cc(N)c(N)cc1N` [FAK Inhibitor 14]: the phenotypically active was 0 (inactive).

As to `Cc1ccc(S(=O)(=O)c2ccc([N+](=O)[O-])o2)cc1`, the phenotypically active was 0 (inactive).

Take `Fc1ccccc1Nc1nc2nonc2nc1Nc1ccccc1F`: the phenotypically active is 0 (inactive).

For `Cc1ccc(O)c([C@H](CCN(C(C)C)C(C)C)c2ccccc2)c1` [Tolterodine L-tartrate], the phenotypically active is 0 (inactive).

As to `O=c1cc(-c2ccccc2)oc2cc(O)cc(O)c12` [Chrysin], the phenotypically active is 0 (inactive).

`COc1cc2nccc(Oc3ccc(NC(=O)C4(C(=O)Nc5ccc(F)cc5)CC4)cc3)c2cc1OC`: the phenotypically active is 0 (inactive).

Turning to `CC(C)c1nc(CN(C)C(=O)N[C@H](C(=O)N[C@@H](Cc2ccccc2)C[C@H](O)[C@H](Cc2ccccc2)NC(=O)OCc2cncs2)C(C)C)cs1` [ritonavir], the phenotypically active is 0 (inactive).

Regarding `CC[C@H](CO)Nc1nc(Nc2cccc(-c3ccccn3)c2)c2ncn(C(C)C)c2n1` [(R)-DRF053 dihydrochloride], the phenotypically active is 0 (inactive).

With `CN1c2ccc([N+](=O)[O-])cc2N=C(c2ccc(C(=O)O)cc2)c2cc3c(cc21)C(C)(C)CCC3(C)C`, the phenotypically active was 0 (inactive).

With `COc1ccc(CCc2nc3cc(-c4c(C)noc4C)ccc3n2C[C@H](C)N2CCOCC2)cc1Cl`, the phenotypically active was 1 (active).

Take `CCOC(=O)c1c2c3c(cccc3[nH]c1=O)C(=O)c1ccccc1-2`: the phenotypically active is 0 (inactive).

Turning to `CCN1/C(=C/C(C)=O)Sc2ccc(O)cc21`, the phenotypically active was 0 (inactive).

With `CC(C)(C)n1nc(-c2ccc(Cl)cc2)c2c(N)ncnc21`, the phenotypically active was 0 (inactive).

Regarding `O=S(=O)(c1cccc2cnccc12)N1CCNCC1`, the phenotypically active was 1 (active).

As to `CC(C)c1c(C(=O)Nc2ccccc2)c(-c2ccccc2)c(-c2ccc(F)cc2)n1CC[C@@H](O)C[C@@H](O)CC(=O)O` [atorvastatin], the phenotypically active was 1 (active).

A further experiment relates to HepG2-GM130-SQSTM1. Described as above. Conditions: treatment time: 24 h. The procedure, abridged: as §1
With `O=C(CCCCCCC(=O)Nc1ccc([C@H]2O[C@@H](CSc3nc(-c4ccccc4)c(-c4ccccc4)o3)C[C@@H](c3ccc(CO)cc3)O2)cc1)NO` [Tubacin], the phenotypically active is 0 (inactive).

With `CC1CNCCN1S(=O)(=O)c1cccc2cnccc12` (stereo not drawn) [H-7 dihydrochloride], the phenotypically active was 1 (active).

Turning to `COc1cc(OC)c2c(=O)[nH]c(-c3cc(C)c(OCCO)c(C)c3)nc2c1` [apabetalone], the phenotypically active was 1 (active).

For `CC1(CN2CCC(n3c(=O)[nH]c4ccccc43)CC2)OCc2ccccc2-n2cccc21` (stereo not drawn), the phenotypically active is 0 (inactive).

For `N#Cc1ccc2ncnc(NCCc3ccccc3)c2c1` [Senexin A], the phenotypically active is 0 (inactive).

As to `Nc1ccc(N=Nc2ccccc2)c(N)n1` [phenazopyridine], the phenotypically active is 0 (inactive).

On to `O=C(CCCCCCC(=O)NO)NO`, for which the phenotypically active was 0 (inactive).

On to `CC(C)(C)c1ccc(C(O)CCCN2CCC(C(O)(c3ccccc3)c3ccccc3)CC2)cc1` (stereo not drawn) [terfenadine], for which the phenotypically active was 0 (inactive).

On to `COc1ccccc1C(=O)Nc1cc2c(cc1N1CCCC1)n(C)c(=O)n2C`, for which the phenotypically active was 0 (inactive).

For `CCC(=O)N1CCOc2c(cc(-c3ccc(OC)c(OC)c3)cc2OC[C@H]2CCCN(C)C2)C1`, the phenotypically active was 0 (inactive).

For `CCc1nc(-c2cccc(C)c2)c(-c2ccnc(NC(=O)c3ccccc3)c2)s1`, the phenotypically active is 1 (active).

For the molecule `Cc1ccc(S(=O)(=O)n2c(N)nc3ccccc32)cc1`, the phenotypically active was 0 (inactive).

`Cc1ccc(NC(=O)c2cccc(C(C)(C)C#N)c2)cc1Nc1ccc2ncn(C)c(=O)c2c1`: the phenotypically active was 1 (active).

With `Cn1cc(-c2cnc3ccc4ccc(CS(=O)(=O)NCc5ccccn5)cc4c(=O)c3c2)cn1`, the phenotypically active is 0 (inactive).

For the molecule `O=C1c2c(O)cccc2Cc2cccc(O)c21` [anthralin], the phenotypically active is 0 (inactive).

In the case of `COc1cc2c(cc1OC)-c1c/c(=N/c3c(C)cc(C)cc3C)n(C)c(=O)n1CC2` [Trequinsin hydrochloride], the phenotypically active is 0 (inactive).

Take `O=C(Nc1ccncc1)c1cc([N+](=O)[O-])ccc1Cl`: the phenotypically active was 1 (active).

Take `Nc1ncnc2c1c(-c1ccc(Oc3ccccc3)cc1)nn2C1CCCC1`: the phenotypically active is 0 (inactive).

Regarding `O=C(Nc1ccc(CN2CCOCC2)cc1)c1ccc(-c2cccc(Cl)c2)o1`, the phenotypically active is 0 (inactive).

On to `O=C(/C=C/c1ccc2ccccc2n1)c1ccncc1`, for which the phenotypically active was 1 (active).

Regarding `CNCC[C@H](Oc1cccc2ccccc12)c1cccs1` [duloxetine], the phenotypically active was 0 (inactive).

Regarding `CNC(=O)c1cc(Oc2ccc(NC(=O)Nc3ccc(Cl)c(C(F)(F)F)c3)c(F)c2)ccn1` [regorafenib], the phenotypically active was 1 (active).

`NC(=O)[C@@H](CCC(F)(F)F)N(Cc1ccc(-c2ncon2)cc1F)S(=O)(=O)c1ccc(Cl)cc1` [avagacestat]: the phenotypically active is 0 (inactive).

As for `CCC(C)(C)C(=O)O[C@H]1C[C@@H](C)C=C2C=C[C@H](C)[C@H](CC[C@@H]3C[C@@H](O)CC(=O)O3)[C@H]21` [Simvastatin], the phenotypically active was 1 (active).

In the case of `Nc1cc(N)c(N)cc1N` [FAK Inhibitor 14], the phenotypically active was 0 (inactive).

For the molecule `Cc1ccc(S(=O)(=O)c2ccc([N+](=O)[O-])o2)cc1`, the phenotypically active is 1 (active).

Consider `Fc1ccccc1Nc1nc2nonc2nc1Nc1ccccc1F`, for which the phenotypically active is 0 (inactive).

In the case of `Cc1ccc(O)c([C@H](CCN(C(C)C)C(C)C)c2ccccc2)c1` [Tolterodine L-tartrate], the phenotypically active was 0 (inactive).

On to `O=c1cc(-c2ccccc2)oc2cc(O)cc(O)c12` [Chrysin], for which the phenotypically active was 0 (inactive).

For the molecule `COc1cc2nccc(Oc3ccc(NC(=O)C4(C(=O)Nc5ccc(F)cc5)CC4)cc3)c2cc1OC`, the phenotypically active was 0 (inactive).

For `CC(C)c1nc(CN(C)C(=O)N[C@H](C(=O)N[C@@H](Cc2ccccc2)C[C@H](O)[C@H](Cc2ccccc2)NC(=O)OCc2cncs2)C(C)C)cs1` [ritonavir], the phenotypically active is 1 (active).

Consider `CC[C@H](CO)Nc1nc(Nc2cccc(-c3ccccn3)c2)c2ncn(C(C)C)c2n1` [(R)-DRF053 dihydrochloride], for which the phenotypically active is 1 (active).

In the case of `CN1c2ccc([N+](=O)[O-])cc2N=C(c2ccc(C(=O)O)cc2)c2cc3c(cc21)C(C)(C)CCC3(C)C`, the phenotypically active is 0 (inactive).

With `COc1ccc(CCc2nc3cc(-c4c(C)noc4C)ccc3n2C[C@H](C)N2CCOCC2)cc1Cl`, the phenotypically active was 1 (active).

Regarding `CCOC(=O)c1c2c3c(cccc3[nH]c1=O)C(=O)c1ccccc1-2`, the phenotypically active was 0 (inactive).

With `CCN1/C(=C/C(C)=O)Sc2ccc(O)cc21`, the phenotypically active was 0 (inactive).

With `CC(C)(C)n1nc(-c2ccc(Cl)cc2)c2c(N)ncnc21`, the phenotypically active was 0 (inactive).

Consider `O=S(=O)(c1cccc2cnccc12)N1CCNCC1`, for which the phenotypically active is 1 (active).

For `CC(C)c1c(C(=O)Nc2ccccc2)c(-c2ccccc2)c(-c2ccc(F)cc2)n1CC[C@@H](O)C[C@@H](O)CC(=O)O` [atorvastatin], the phenotypically active is 1 (active).
